Data: PubChem BioAssay (NCATS)
Several values for one entry are separate records, joined by “and”; a condition that tells them apart may be missing. Equal values may be shown once. Records with an inconclusive call do not appear. Activity calls are given as the source filed them. Unless noted, calls follow the shape of the dose curve; as a rule, active = well fitted curve in the direction sought with a large enough effect; inconclusive = small, poorly fitted or top-dose-only effect, or another doubt; inactive = no such curve, though single readings can be large; an effect the other way counts as inactive or inconclusive.

Assays:
[1] = Cellular Toxicity (caspase-3) Renal Proximal Tubule (AID 667);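 also: cells exposed to compound for 16 hours at 37 °C before detection; 0% = DMSO basal and 100% = 10 µM staurosporine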
In short: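 In qHTS format, rat primary proximal tubule cells seeded at 1000 per well are exposed to compounds for 16 hours at 37 °C. An increase in Caspase-Glo 3/7 luminescence indicates caspase activation.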

[2] = Cell Viability - LYMP2-001 (AID 921);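 also: series mostly up to about 92 µM; 0% = DMSO only and full inhibition = tetraoctylammonium bromide control wells; nearly all actives have a fitted effect of over 70% in size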
In short: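 qHTS, 1536-well; lymphoblastoid cells, 24 hr compound, 37 C; ATP by CellTiter-Glo, 30 min RT; luminescence; Hill-fit AC50.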

[3] = MultiTox-Fluor Cytotoxicity Assay - LYMP1-001 - Dead Cells (AID 946);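 also: 0% = DMSO and 100% = tetraoctylammonium bromide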
In short: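 AC50 from Hill fit of concentration-response; data normalized to DMSO (basal) and 15 uM tetraoctylammonium bromide (100%). LYMP1-001 lymphoblastoid cells, 2500/well, 16 hr compound at 37 C; dead-cell protease fluorescence, Ex/Em 485/520.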

[4] = MultiTox-Fluor Cytotoxicity Assay - LYMP1-001 - Live Cells (AID 947);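 also: 0% = DMSO only and full inhibition = tetraoctylammonium bromide control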
[5] = Cell Viability - LYMP1-002 - Assay at 16 hr (AID 948);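 also: 0% = DMSO alone and full effect = 92 µM tetraoctylammonium bromide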
In short: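 Acute cytotoxicity is scored as a concentration-dependent fall in intracellular ATP in a human lymphoblastoid line (LYMP1-002) after 16 hr compound exposure at 37 C, measured by luciferase luminescence.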

[6] = MultiTox-Fluor Cytotoxicity Assay - LYMP1-002 - Live Cells (AID 955); also: % is scaled to controls: 0 for no effect and ±100 for the full control effect
In short: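 Human lymphoblastoid LYMP1-002 cells, 2500/well, treated 16 h at 37 C in complete medium. Live-cell protease activity via GF-AFC fluorescence (Ex/Em 405/510) after 60 min reagent incubation; AC50 from Hill fits.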

[7] = MultiTox-Fluor Cytotoxicity Assay - LYMP1-002 - Dead Cells (AID 960);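 also: 0% = DMSO and 100% = tetraoctylammonium bromide; nearly all actives have a fitted effect of over 60% in size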
In short: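 Human lymphoblastoid LYMP1-002 cells, 2500/well, treated 16 h at 37 C; dead-cell protease cleavage of bis-AAF-R110 read by fluorescence (485/520); normalized to DMSO and 15 uM tetraoctylammonium bromide; AC50 from Hill fit.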

[8] = MultiTox-Fluor Cytotoxicity Assay - LYMP1-003 - Dead Cells (AID 961);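 also: 0% = DMSO and 100% = tetraoctylammonium bromide; nearly all actives have a fitted effect of over 70% in size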
In short: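 Human lymphoblastoid LYMP1-003 cells (2500/well) were treated with compounds for 16 hr at 37 C in complete medium. Dead-cell protease release was read by bis-AAF-R110 fluorescence (Ex/Em 485/520). AC50 came from Hill fits, normalized to DMSO and 15 uM tetraoctylammonium bromide.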

[9] = MultiTox-Fluor Cytotoxicity Assay - LYMP1-003 - Live Cells (AID 962);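 also: 0% = DMSO only and full loss = 92 µM tetraoctylammonium bromide; cytotoxic hits lower the live-cell protease signal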
In short: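 LYMP1-003 lymphoblastoid cells, 2500/well in complete medium, treated 16 h at 37 C; live-cell protease cleavage of GF-AFC read by fluorescence (Ex/Em 405/510) after 60 min reagent; AC50 from Hill fits of concentration-response.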

[10] = Cell Viability - LYMP1-003 - Assay at 24 hr (AID 963);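 also: plate controls were DMSO only for no effect and tetraoctylammonium bromide positive control for full effect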
In short: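 Human lymphoblastoid LYMP1-003 cells, 2500/well, treated 24 h at 37 C in complete medium. Viability read as intracellular ATP by CellTiter-Glo luminescence after 30 min at room temperature; AC50 from Hill-equation fits of qHTS concentration-response.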

[11] = Cell Viability - LYMP1-003 - Assay at 40 hr (AID 964); also: series mostly up to about 92 µM; % is scaled to controls: 0 for no effect and ±100 for the full control effect; nearly all actives have a fitted effect of over 60% in size
In short: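 LYMP1-003 human lymphoblastoid cells, 2500/well, preincubated 5 h at 37 C, then treated with compound for 40 h at 37 C. Intracellular ATP read by CellTiter-Glo luminescence after 30 min at room temperature; AC50 from Hill-equation fits.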

[12] = Cell Viability - LYMP2-004 (AID 966);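 also: plate controls were DMSO only for no effect and tetraoctylammonium bromide control for full effect; nearly all actives have a fitted effect of over 65% in size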
In short: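 Lymphoblastoid LYMP2-004 cells, 2500 per well, were preincubated for 5 hr and then treated with compound for 24 h at 37 C in complete medium. Viability was read as cellular ATP by CellTiter-Glo luminescence, and AC50 values were taken from Hill fits to concentration-response data.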

[13] = Cell Viability - LYMP2-005 (AID 967);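 also: series mostly up to about 92 µM; plate controls were DMSO only for no effect and 92 µM tetraoctylammonium bromide control for full effect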
In short: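 qHTS viability screen in LYMP2-005 cells: 24 h at 37 C with compound, ATP luminescence via CellTiter-Glo, AC50 from Hill curves.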

[14] = Cell Viability - LYMP2-009 (AID 968);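 also: series mostly up to about 92 µM; 0% = DMSO alone and the full-kill end = tetraoctylammonium bromide at 92 µM; nearly all actives have a fitted effect of over 55% in size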
[15] = Cell Viability - LYMP2-011 (AID 969);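 also: cells exposed to compound for 24 hours; 0% = DMSO only and full inhibition = 92 µM tetraoctylammonium bromide; nearly all actives have a fitted effect of over 60% in size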
In short: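 2500 cells/well in complete medium, compound-treated 24 h at 37 C. Viability read as intracellular ATP by CellTiter-Glo luminescence after 30 min at room temperature. AC50 from Hill fits of qHTS concentration-response data.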

[16] = qHTS assay for small molecule agonists of the antioxidant response element (ARE) signaling pathway measured by Nrf2-dependant transcriptional activity (AID 720636; active = well fitted curve in the direction sought with a large enough effect in the repeat runs; an effect the other way counts as inactive or inconclusive;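 also: HepG2 cells with an ARE-driven luciferase reporter; % of control where 0% means no effect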)
In short: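 First, ARE-luc HepG2 cells attached for 6 hr at 37 C in 1% dialyzed FBS medium. Next, compound or DMSO was added and incubated 16 hr. Finally, ONE-Glo reagent was added and luminescence measured after 30 min.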

[17] = qHTS assay for small molecule antagonists of the retinoid-related orphan receptor gamma (ROR-gamma) signaling pathway - cell viability counter screen (AID 720652; active = well fitted curve in the direction sought with a large enough effect in the repeat runs; an effect the other way counts as inactive or inconclusive;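 also: CHO reporter cells with doxycycline-induced ROR-gamma expression; series mostly up to about 92 µM; compound exposure lasted 16 hr before ATP read; % is scaled to controls: 0 for no effect and ±100 for the full control effect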)
In short: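 CHO cells carrying TET-inducible ROR and RORE-luciferase reporter, plated 5 hr, then dosed with compound plus doxycycline. After 16 hr at 37 C, viability read as intracellular ATP by CellTiter-Glo luminescence.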

[18] = qHTS assay for small molecule agonists of the antioxidant response element (ARE) signaling pathway measured by Nrf2-dependant transcriptional activity - cell viability counter screen (AID 720653; active = well fitted curve in the direction sought with a large enough effect in the repeat runs; an effect the other way counts as inactive or inconclusive; also: % is scaled to controls: 0 for no effect and ±100 for the full control effect); details: ARE-bla HepG2 viability, CellTiter-Glo ATP luminescence, 16 h; active compounds read low
In short: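 ARE-bla HepG2 cells (2,000/well) rested 5 hrs at 37C/5% CO2, then exposed to compounds in DMSO for 16 hrs. Viability was read in the same wells as intracellular ATP by luminescence, 30 min at room temperature after reagent addition.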

[19] = qHTS assay for cell viability of HEK293 cells (AID 743288); details: ATP luminescence (CellTiter-Glo), 18 h, active compounds read low; also: % is scaled to controls: 0 for no effect and ±100 for the full control effect; nearly all actives have a fitted effect of over 50% in size
In short: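 The Tox21 protocol used parental HEK293 cells treated for 18 h at 37 C with compounds delivered by pintool; ATP-coupled luminescence after 30 min at room temperature gave viability.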

[20] = qHTS assay for cell viability of the p53RE-bla HCT-116 cell line (AID 743292); also: % is scaled to controls: 0 for no effect and ±100 for the full control effect; nearly all actives have a fitted effect of over 55% in size
In short: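 Quantitative high-throughput format: compounds in DMSO were pinned onto p53RE-bla HCT-116 cells (4,000/well) and incubated 16 h at 37 C. Total intracellular ATP, read by CellTiter-Glo luminescence, reflects viable cell number.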

Measured: max response

Cc1occc(=O)c1O
inactive: [1] | [2] | [3] | [4] | [5] | [6] | [7] | [8] | [9] | [10] | [11] | [12] | [13] | [14] | [15] | [16] | [17] | [18] 5.21% | [19] 0.312% | [20]

CC1=CC(=O)CC(C)(C)C1(O)/C=C/C(C)=C\C(=O)O (stereo not given)
inactive: [1] | [2] | [3] | [4] | [5] | [6] | [7] | [8] | [9] | [10] | [11] | [12] | [13] | [14] | [15] | [16] | [17] | [18] 6.26% | [19] 11% | [20]

C=C(C)[C@H]1CC=C(C)C(=O)C1
inactive: [1] | [2] | [3] | [4] | [5] | [6] | [7] | [8] | [9] | [10] | [11] | [12] | [13] | [14] | [15] | [16] | [17] | [18] -9.52% and 8.39% | [19] -10.1% and -1.01% | [20]

C=CC(C)(O)CCC=C(C)C (stereo not given)
inactive: [1] | [2] | [3] | [4] | [5] | [6] | [7] | [8] | [9] | [10] | [11] | [12] | [13] | [14] | [15] | [16] | [17] | [18] 12.9% and 1.07% | [19] 5.28% and -11.2% | [20]

COS(C)(=O)=O
inactive: [1] | [2] | [3] | [4] | [5] | [6] | [7] | [8] | [9] | [10] | [11] | [12] | [13] | [14] | [15] | [16] | [17] | [18] -2.28% | [19] 1.66% | [20]
